This passage reports inhibition results from PubChem BioAssay.

Structures are written as SMILES. Values without a mark were called inactive. No stated cut-off is given here; in the data, active means inhibition above about 30%; inactive means the rest.

This experiment is described as follows: growth suppression of yeast trafficking mutant, preliminary HTS, modulators of trafficking downstream of Golgi apparatus project, 1536-format plate, OD 615 nm (AID 637). Particulars: yeast transport mutant growth, absorbance 615 nm, 18 h; active compounds read high.
For orientation: inhibition means the relative decrease from the control value, in per cent. Consider `CCOC(=O)c1sc(NC(=O)c2c(C)nn(Cc3ccccc3)c2C)cc1C`, for which the inhibition was -4.92%.
Turning to `Cc1nn(-c2nc3ccccc3s2)c(C)c1Oc1ccccc1O`, the inhibition was -0.63%.
Take `Cc1cc(C)c2c(n1)nn1c(N3CCN(c4ccccc4C)CC3)cc(C)nc21`: the inhibition was 6.73%.
For `COc1ccc(-c2noc(CCC(=O)NCCCN3CCC(Cc4ccccc4)CC3)n2)cc1`, the inhibition is -6%.
With `Cc1[nH]nc(N=CC2=C(O)CC(C)(C)CC2=O)c1-c1ccc(Cl)cc1`, the inhibition is 6.83%.
Next, `c1ccc2c(-c3nc(C4CCCCC4)no3)cc(-c3ccncc3)nc2c1`: 8.23%.
For the compound `CCCc1nc2ccccc2c(=O)n1NC(=O)c1c(O)c2cccc3c2n(c1=O)CCC3`, the inhibition is 14.1%.
Regarding `Cc1csc2ncc(C(=O)Nc3ccccc3Cl)c(=O)n12`, the inhibition is 4.5%.
For `CN1CC=C2C(C#N)=C(N)C(C#N)(C#N)[C@H](c3cccc(Cl)c3)C2C1` (stereo not given in full), the inhibition was -1.9%.
As for `O=C(NC1CCc2ccccc21)C1CCN(S(=O)(=O)c2ccc(-n3cnnn3)cc2)CC1` (stereo not given), the inhibition is -0.36%.
Take `N#CC(C(=O)C1CCCCC1)c1nc2ccccc2[nH]1` (stereo not given): the inhibition was 20.6%.
As for `Cc1nc2ccccc2c(=O)n1NC(=O)c1c(O)c2c(n(CC(C)C)c1=O)CCCC2`, the inhibition is 9.35%.
For the compound `COc1ccc(Br)cc1C1N2CC3(C)CN1CC(C)(C2)C3=O` (stereo not given), the inhibition was -3.61%.
Take `CCn1cc(C(=O)OCC(=O)OC2CC(C)CCC2C(C)C)c(=O)c2ccc(C)nc21` (stereo not given): the inhibition was -1.45%.
As for `CCCNC(=O)c1c(N)n(-c2cc(OC)cc(OC)c2)c2nc3ccccc3nc12`, the inhibition was 2.3%.
